Laboratory results: PubChem BioAssay (NCI)
This is part of a sample that, as a whole, favours compounds with a hit. Of some 79,000 tested, about 15% had one in any assay. A number with no mark means an inactive call. Activity calls are given as the source filed them. No stated cut-off is given here; in the data, active means growth inhibition above about 70%; inactive means the rest.

Key:
[1] = NCI Yeast Anticancer Drug Screen. Data for the rad50 strain (AID 155);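 further: 0% = growth of vehicle-only cultures of the same strain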; settings: S. cerevisiae rad50 strain growth inhibition, active compounds read high
Summary of the method: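 Yeast carrying a defined DNA repair defect were exposed to test compounds, and growth was compared with vehicle-treated controls to give percent inhibition.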

[2] = NCI Yeast Anticancer Drug Screen. Data for the mec2-1 strain (AID 157); settings: S. cerevisiae mec2-1 strain, active compounds read high
Summary of the method: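 Each compound was tested on mec2-1 yeast, a strain altered in DNA damage repair or cell cycle control. Growth inhibition is reported relative to vehicle.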

[3] = NCI Yeast Anticancer Drug Screen. Data for the sgs1 mgt1 strain (AID 161);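 further: 0% = growth of cultures given vehicle only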; settings: S. cerevisiae sgs1 mgt1 strain, active compounds read high
Summary of the method: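 Genetically altered yeast, compound exposure, growth inhibition relative to vehicle.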

[4] = NCI Yeast Anticancer Drug Screen. Data for the cln2 rad14 strain (AID 165);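 further: 0% = growth equal to vehicle treated cultures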; settings: S. cerevisiae cln2 rad14 strain, active compounds read high
Summary of the method: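 Test compounds were added to cln2 rad14 yeast cultures; inhibition of growth was then determined by comparison with vehicle treatment.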

[5] = NCI Yeast Anticancer Drug Screen. Data for the bub3 strain (AID 167); settings: S. cerevisiae bub3 mutant strain, active compounds read high
Summary of the method: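 Compounds were applied to a genetically altered yeast strain carrying a cell-cycle control defect. Growth inhibition was scored against vehicle-treated controls.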

[6] = NCI Yeast Anticancer Drug Screen. Data for the mlh1 rad18 strain (AID 175); settings: S. cerevisiae mlh1 rad18 strain growth inhibition, active compounds read high
Summary of the method: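 Inhibition values reflect reduced growth of mutant yeast versus vehicle-treated controls following compound exposure; the mutations affect DNA damage repair.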

[7] = at 5.0 µM (retest, dose inferred, filed as 0.5)
[8] = at 50.0 µM (retest, dose inferred, filed as 5.0)

Compound	growth inhibition [1, 7]	growth inhibition [1, 8]	growth inhibition ([1]; at 50.0 µM)	growth inhibition [2, 7]	growth inhibition [2, 8]	growth inhibition ([2]; at 50.0 µM)	growth inhibition [3, 7]	growth inhibition [3, 8]	growth inhibition ([3]; at 50.0 µM)	growth inhibition [4, 7]	growth inhibition [4, 8]	growth inhibition ([4]; at 50.0 µM)	growth inhibition [5, 7]	growth inhibition [5, 8]	growth inhibition ([5]; at 50.0 µM)	growth inhibition [6, 7]	growth inhibition [6, 8]	growth inhibition ([6]; at 50.0 µM)
CCCCCCCCCCCCCCC(O)C[N+](C)(CCO)CCO (configuration not stated)	29%	98% (active)	86.6% (active)	22%	99% (active)	87.7% (active)	32%	99% (active)	88.8% (active)	10%	98% (active)	88.3% (active)	28%	99% (active)	86% (active)	32%	98% (active)	88.9% (active)
CCCCc1[nH]ccc2c(C)c3nc4ccccc4c3cc12	6%	93% (active)	96.8% (active)	-8%	96% (active)	91.2% (active)	-14%	96% (active)	97.5% (active)	2%	95% (active)	92.1% (active)	0%	94% (active)	88.7% (active)	21%	95% (active)	98.4% (active)
CC(=O)Nc1cccc(Oc2ccc(Br)cc2[N+](=O)[O-])c1	-3%	66%	58.5%	1%	78% (active)	10%	9%	94% (active)	83.1% (active)	0%	47%	24.7%	-1%	63%	42.6%	20%	89% (active)	70.5% (active)
O=c1c2cc(Br)ccc2ncn1COCc1ccccc1	21%	20%	7.3%	11%	11%	-4.1%	21%	19%	87.2% (active)	24%	-12%	54%	15%	-21%	83.5% (active)	27%	24%	43.3%
Oc1cc(O)c2c(c1)OC(c1ccc(O)c(O)c1)C(OC1(c3cc(O)c(O)c(O)c3)Oc3cc(O)cc(O)c3C(O)C1O)C2 (configuration not stated)	-4%	17%	-3.85%	-5%	-27%	-18.2%	-14%	6%	-15.9%	-31%	4%	-9.25%	8%	-4%	-33.5%	-5%	12%	42.5%
CC1CCC(C(C)(C)c2ccc(O)cc2)CC1 (configuration not stated)	0%	97% (active)	97.7% (active)	-1%	98% (active)	98.2% (active)	3%	98% (active)	98.8% (active)	-6%	96% (active)	97.6% (active)	-4%	97% (active)	98.3% (active)	-6%	98% (active)	98.3% (active)
COc1ccc(Cc2nc3ccccc3s2)cc1OC	42%	98% (active)	90.3% (active)	39%	99% (active)	92.8% (active)	61%	99% (active)	93.7% (active)	42%	97% (active)	91.9% (active)	51%	99% (active)	92.6% (active)	73% (active)	99% (active)	91.8% (active)
CC1CCN(CC(=O)N2c3ccccc3Sc3cc4ccccc4cc32)CC1	4%	15%	10.2%	4%	-20%	13.6%	-15%	12%	-14.6%	-37%	-4%	23.8%	-4%	7%	-3.9%	-4%	8%	-2.5%
CCCCCCCCCCCCCCCCCC[N+]1(CC)CCCCC1	99% (active)	99% (active)	90.3% (active)	99% (active)	99% (active)	91.2% (active)	99% (active)	99% (active)	91.5% (active)	99% (active)	99% (active)	90.2% (active)	99% (active)	99% (active)	90.4% (active)	99% (active)	99% (active)	89.2% (active)
N#C/C(=C\NC(=S)C(N)=S)c1nc2ccccc2s1	21%	97% (active)	88.1% (active)	28%	99% (active)	90.2% (active)	7%	97% (active)	89.2% (active)	30%	97% (active)	86.9% (active)	22%	98% (active)	87.8% (active)	52%	97% (active)	85.5% (active)
C/C(=N/NC(=S)Nc1cccc(C)c1)c1ccccn1	62%	99% (active)	80.2% (active)	91% (active)	99% (active)	85.9% (active)	75% (active)	99% (active)	88.3% (active)	94% (active)	99% (active)	88.9% (active)	96% (active)	99% (active)	90.3% (active)	68%	99% (active)	91% (active)
S=C(Nc1ccc(N=Nc2ccccc2)cc1)SCc1ccccc1	1%	16%	63.3%	3%	25%	97.7% (active)	4%	28%	95.6% (active)	3%	8%	89.6% (active)	-1%	11%	98.5% (active)	-6%	59%	96% (active)
NC(=Nc1cc2ccccc2c2ccccc12)Nc1cc2ccccc2c2ccccc12	87% (active)	97% (active)	85.8% (active)	91% (active)	99% (active)	77.2% (active)	89% (active)	99% (active)	95.3% (active)	45%	96% (active)	95% (active)	35%	97% (active)	97.7% (active)	97% (active)	97% (active)	97.5% (active)
COc1cc(C/C(=C/c2ccc(OC)c3occc23)[N+](=O)[O-])cc(OC)c1OC	18%	100% (active)	70.6% (active)	29%	100% (active)	82.8% (active)	31%	99% (active)	82.9% (active)	4%	99% (active)	64.8%	12%	97% (active)	60.7%	23%	100% (active)	87.2% (active)
O=Cc1nc2c3cccnc3ccc2n1Cc1ccccc1	-4%	24%	0.05%	-17%	8%	-18.8%	-17%	15%	35.4%	-2%	5%	26.7%	0%	11%	57.4%	8%	34%	40.9%
COc1ccccc1/C=C1\NC(=S)N(/C=C2\C(=O)Oc3ccccc3C2=O)C1=O	8%	32%	73.2% (active)	-7%	25%	29.9%	-6%	38%	73% (active)	-9%	47%	64.7%	-27%	37%	79.1% (active)	9%	50%	85.9% (active)
Brc1ccc2[nH]c3ccccc3c2c1	2%	33%	57.7%	-4%	67%	44.9%	-3%	47%	86.8% (active)	-2%	65%	54.2%	3%	57%	55.2%	4%	75% (active)	90% (active)
Cc1[nH]c2ccccc2c1SCc1ccccc1	-5%	99% (active)	99.2% (active)	2%	100% (active)	99.7% (active)	0%	100% (active)	99.5% (active)	-2%	99% (active)	99.3% (active)	-6%	99% (active)	99.5% (active)	-7%	98% (active)	99.3% (active)
COc1ccc(C2c3cc4c(cc3OC(N3CCCC3)C2C)OCO4)c(OC)c1 (configuration not stated)	-3%	77% (active)	94.5% (active)	-5%	53%	94.2% (active)	1%	74% (active)	88.2% (active)	-4%	68%	71% (active)	-6%	68%	87.8% (active)	-3%	82% (active)	93.5% (active)
